From PubChem
ELG1 DNA repair = qHTS screen for small molecules that inhibit ELG1-dependent DNA repair in human embryonic kidney (HEK293T) cells expressing luciferase-tagged ELG1; HEK293T ELG1-luciferase reporter, luminescence, 16 h; DNA damage induced by 5-fluorouridine; Potency, µM (doses to about 46.1 µM), without a hit: at the top dose activity change, negative = inhibition, usual class: inhibitors; 330,000 compounds, 2.3% hits; note: potency is the fitted concentration of half-maximal effect; % is set by controls: 0 for no effect and ±100 for the full control effect; nearly all actives have a fitted effect of over 55% in size
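DMSO vehicle served as the neutral condition. Each well held 2,000 cells given 5-fluorouridine plus compound; after 16 hr at 37 °C/5% CO2, ONE-Glo was added and luciferase measured 30 min later.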
BRCA1 expr up = qHTS Assay to Identify Small Molecule Activators of BRCA1 Expression; MCF7-BRCA1-FFLuc reporter, luminescence, 48 h; response scale: scaled: vehicle 0%, 10 µM genistein 100%; Potency, µM (series often up to 46.1 µM), for inactives: at the top dose activation, hits mostly activators; 380,000 compounds, 1.1% hits; AID 624202, 2012; note: potency is the fitted concentration of half-maximal effect; nearly all actives have a fitted effect of over 80% in size
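Cells: MCF7-BRCA1-FFLuc, 2000/well. Exposure: 48 h, 37 °C, 5% CO2. Read: luminescence, 15 min post-substrate. Controls: genistein 10 microM (maximal activation), DMSO (neutral).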
IL-2 act = qHTS of IL-2 Activators; AID 652025, 2013; 360,000 compounds, 0.065% hits; IL-2 activation reporter assay, cell-based qHTS; stimulated with anti-CD3/CD4/CD28 beads; in transgenic mouse T cells; activation, % (series mostly up to about 46 µM); in the data active = activation above about 50%; inconclusive = mostly about 30% to 49%; note: 0% is about no effect
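Unstimulated transgenic mouse T cells preincubated 60 min with compound, then stimulated with anti-CD3/anti-CD4-coated beads plus anti-CD28 for 18 h at 37 degrees C. IL-2 response read as EGFP and DsRed fluorescence by plate cytometry.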
Nrf2 activator = qHTS of Nrf2 Activators; 410,000 compounds, 0.31% hits; AREc32 ARE-luciferase reporter (MCF7-derived line), luminescence, 24 h; Potency, µM (highest dose often 46.1 µM), for inactives: at the highest dose activation, most hits filed as activators; note: potency is the fitted concentration of half-maximal effect; % of control where 0% means no effect; nearly all actives have a fitted effect of over 65% in size
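AREc32_Fluc, 1000 cells/well, OPTI-MEM + 5% FBS, o/n 37 deg C 5% CO2; 23 nL cpd by pin tool, 24 hr; Steady-Glo 30 min RT, luminescence.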
Numbers without * were called inactive; ? = inconclusive; · = no result given; [ ] = dose if it differs, or a comment. In the library only some 3.1% were active in any assay of this set; here they are far more common. Unless noted, calls come from the whole dose curve; as a rule, active = well fitted curve in the direction sought with a large enough effect; inconclusive = small, poorly fitted or top-dose-only effect, or another doubt; inactive = no such curve, though single readings can be large; an effect the other way counts as inactive or inconclusive.

SMILES	ELG1 DNA repair	BRCA1 expr up	IL-2 act	Nrf2 activator
CCN(CC)c1ccc2cc(-c3nnc(-c4ccccc4)o3)c(=O)oc2c1	?	1.4µM*	12	3%
NC(=O)c1ccc(NC(=O)COC(=O)c2c3c(nc4ccccc24)/C(=C\c2cccs2)CCC3)cc1	7.3µM*	-39%	-1	-1%
O=C(CSc1nc2c([nH]c3ccccc32)c(=O)n1-c1ccccc1)N1CCc2ccccc21	·	·	·	4%
Cc1noc(C)c1COC(=O)c1ccc(F)c(S(=O)(=O)N2CCCCC2)c1	?	-37%	0	0%
CC1(C)Cc2ccccc2C(/C(=N/O)C(N)=O)=N1	?	10%	1	0%
Cc1cccc(Nc2nc(Nc3cccc(C)c3)nc(N3CCOCC3)n2)c1	·	·	·	0%
COc1ccc(C(=O)CSc2nc(-c3ccccn3)nc(C)c2Cl)cc1	16µM*	-78%	-1	3%
Cc1ccc(CNC(=O)CN(c2ccc(Cl)cc2Cl)S(=O)(=O)c2ccccc2)cc1	·	·	·	0%
O=C(O)/C=C/C(=O)N1N=C(c2ccco2)CC1c1ccco1 (stereo unspecified)	1%	?	-2	30%
CC(CNC(=O)c1ccc2c(c1)nc1n2CCCCC1)c1ccccc1 (stereo unspecified)	·	·	·	0%
CNS(=O)(=O)c1cn(CC(=O)N2CCN(c3ccccc3F)CC2)cc1S(=O)(=O)NC	·	·	·	0%
O=C(NC1CCCCC1)c1ccc2c(c1)N(Cc1ccccc1Cl)C(=O)c1ccccc1S2	·	·	·	0%
CCOC(=O)Nc1sc2c(c1C(N)=O)CCC(C)C2 (stereo unspecified)	?	-3%	1	3%
OCCN(CCO)c1nc(-c2ccccc2)nc2c1oc1ccccc12	23µM*	-24%	0	-1%
Cc1ccc(C2(c3noc(CN4CCC(c5ccncc5)CC4)n3)CCCC2)cc1	16µM*	-12%	-2	7%
Cc1scc(C(=O)N/N=C/c2ccc(OC(C)C)cc2)c1C	?	?	1	3%
O=C(C1CCC(CNS(=O)(=O)c2cccc3nsnc23)CC1)N1CC=C(c2ccccc2)CC1 (stereo unspecified)	21µM*	-33%	-2	0%
Cc1onc(-c2ccccc2)c1C(=O)c1c[nH]c(C(=O)NCc2ccncc2)c1	13µM*	-20%	-1	0%
CCOC(=O)c1ccc(NC(=O)Cn2ncc(Cl)c(Cl)c2=O)cc1	?	-101%	-3	?
CCOc1ccc(NC(=O)c2oc3ccccc3c2NC(=O)Cc2ccc(OC)c(OC)c2)cc1	·	11µM*	·	1%
O=C(Nc1cccc(S(=O)(=O)N2CCCC2)c1)c1ccco1	13%	-10%	-1	12%
C=CCn1c(=O)c2c3c(sc2n2c(Nc4ccccc4)nnc12)CCCC3	21µM*	-34%	-2	3%
CC(=O)c1c(C)[nH]c(C(=O)OCC(=O)Nc2cccc(S(=O)(=O)N(C)C)c2)c1C	13µM*	2%	-2	0%
CCCc1cc(C(=O)N2CCCC(C(=O)c3cc(C)c(OC)c(C)c3)C2)n(C)n1 (stereo unspecified)	8.2µM*	5%	-4	0%
O=C(NC1=NCCS1)c1ccccc1Br	·	18%	1	0%
SMILES	ELG1 DNA repair	BRCA1 expr up	IL-2 act	Nrf2 activator
O=C1C=C(c2cccc3c2Oc2ccccc2S3)C[C@@H](c2ccc(Cl)cc2)C1	21µM*	-61%	0	0%
CCn1c(-c2cc(-c3ccc(OC(C)C)cc3)nc3ccccc23)n[nH]c1=S	?	7.1µM*	-3	1%
C/C(=N\NC(=O)c1csc(C)c1C)c1ccc(C)s1	?	10µM*	-3	3%
CCOC(=O)[C@]12CCCC=C1N(Cc1cccc3ccccc13)C(=O)[C@H](CC(=O)NCCCOC)C2	·	3%	0	0%
O=C(Nc1ccc2ccccc2n1)c1ccccc1	?	43%	-2	11µM*
COc1ccc(NC(=O)/C(Cl)=C(/Cl)S(=O)Cc2ccccc2Cl)cn1 (stereo unspecified)	15µM*	-93%	-1	-3%
Cn1c(=O)c2[nH]c(CSCc3ccccc3)nc2n(C)c1=O	·	-11%	1	0%
CSc1ccccc1NC(=O)CN(C)C(=O)c1ccc(NC(=O)c2cccs2)cc1	21µM*	6%	2	0%
Cc1ccc(NC(=O)c2ccc3c(c2)C(=O)N(CC2CCCO2)C3=O)cc1C (stereo unspecified)	-9%	-1%	1	3%
Cn1c(=O)c2cc(NC(=O)NCCc3ccccc3)ccc2n1Cc1ccc(F)cc1	·	0%	-1	0%[9.22 µM]
Cc1ccc(C2(c3noc(CN(C)CC4CCCCO4)n3)CCCC2)cc1 (stereo unspecified)	-8%	-14%	0	2%
COc1cc(C(=O)NCCC(=O)NCc2cccs2)cc(OC)c1OC	·	-6%	-3	0%
O=C(c1cc(-c2ccccc2)on1)N1CCCCCC1	?	1.8µM*	-6	0%
COc1ccc(-n2c(=O)c3ccccc3n(CC(=O)NCCc3ccccc3)c2=O)c(OC)c1	·	·	·	-1%
COc1cccc(N2CCN(C(=O)c3cc(-c4ccc(F)cc4)[nH]c3C)CC2)c1	21µM*	-55%	-5	8%
O=C(NCCc1ccccc1)c1noc2c1CCCCC2	?	4µM*	-1	0%
COc1ccc([C@H]2CC(=O)C=C(c3cccc(Br)c3)C2)cc1	2%	-1%	0	4%
COCCCNC(=O)c1ccc(Cn2c(=O)c3cccn3c3cccnc32)cc1	·	·	·	2%
CC(=O)Nc1ccc(NC(=O)C(NC(=O)C2CCC(C)CC2)C(C)C)cc1 (stereo unspecified)	·	·	·	0%
CCOC(=O)c1cnc(-n2nc(C)cc2C)nc1NCc1ccc2c(c1)OCO2	21µM*	-26%	1	0%
O=C(c1ccc2c(c1)N(Cc1ccc(Cl)cc1)C(=O)c1ccccc1S2(=O)=O)N1CCCC1	·	-26%	·	5%
COCc1c(C(=O)N2CCN(S(=O)(=O)c3ccccc3Cl)CC2)oc2ccccc12	10µM*	-10%	0	2%
Cc1ccccc1Cn1cc(S(=O)(=O)c2ccc(Cl)cc2)c(=O)c2cc3c(cc21)OCO3	·	4%	·	0%
Cc1ccc(-n2ncc3c(SCc4ccccc4)ncnc32)cc1	?	4.5µM*	0	0%
Cc1ccc2oc(C(=O)N3CCCCCC3)c(C)c2c1	?	5.6µM*	-2	0%
CC1CCc2c(C(=O)Nc3nccs3)csc2C1 (stereo unspecified)	?	13µM*	0	6%
NC(=O)[C@H]1CC2(CC(c3cccc(NC(=O)COc4ccc(Cl)cc4)c3)=NO2)CN1C(=O)CC(c1ccccc1)c1ccccc1 (stereo partly specified)	?	-66%	-1	1%
COc1ccc(NC(=O)c2ccc3c(=O)n4c(nc3c2)CCCCC4)cc1	?	0%	-2	2%
O=C(C[n+]1cccc(Cl)c1)c1ccc(F)cc1	·	0%	·	·
